A selection: hits, their analogues and other compounds. The true share with any hit is near 10%.
GPT2 inh = blocks human glutamate pyruvate transaminase 2; Potency, µM (titrated, usually from 57.7 µM), usual class: inhibitors; actives 0.25% (n = 100,000); Recombinant GPT2, coupled pyruvate oxidase/HRP Amplex Red fluorescence; also: nearly all actives have a fitted effect of over 60% in size
Target sequence (Q8TD30 whole entry, looked up): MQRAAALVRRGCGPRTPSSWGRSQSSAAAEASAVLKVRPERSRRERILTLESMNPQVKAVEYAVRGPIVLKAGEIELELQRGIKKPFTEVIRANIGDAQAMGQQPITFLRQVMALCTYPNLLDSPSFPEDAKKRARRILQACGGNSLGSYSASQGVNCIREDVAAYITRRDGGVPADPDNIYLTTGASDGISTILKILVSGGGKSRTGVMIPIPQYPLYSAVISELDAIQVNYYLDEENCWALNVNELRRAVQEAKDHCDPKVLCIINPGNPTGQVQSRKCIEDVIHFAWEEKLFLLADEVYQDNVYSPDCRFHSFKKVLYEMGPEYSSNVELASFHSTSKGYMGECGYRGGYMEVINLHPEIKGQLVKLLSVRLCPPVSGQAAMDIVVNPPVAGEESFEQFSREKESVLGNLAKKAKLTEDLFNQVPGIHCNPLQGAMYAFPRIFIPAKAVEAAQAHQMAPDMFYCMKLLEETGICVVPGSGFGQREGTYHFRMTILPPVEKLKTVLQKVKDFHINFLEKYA
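Recombinant GPT2 (10ng/uL) with 250uM a-KG and 2mM L-alanine, 30 min at room temperature, in HEPES pH 7.5 buffer. Pyruvate detected by pyruvate oxidase/HRP/Amplex Red fluorescence after 30 min in the dark; AOA (50uM) as positive control.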
hNpr1 antagonist = blocks ANP-stimulated signaling of human Npr1 receptor | HEK293 hNpr1 GloSensor cGMP, ANP-stimulated luminescence | Potency, µM (series often up to 46.3 µM), hits mostly inhibitors | actives 1.6% (n = 76,000); calls by dose curve; also: nearly all actives have a fitted effect of over 60% in size
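HEK293 cells stably expressing human Npr1 and cGMP GloSensor pGS-40F, loaded 2 h with 2% GloSensor reagent, given compound 30 min at room temperature. Luminescence read before and 20 min after 0.1 nM hNppA.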
Luciferase inh = inhibitors of firefly (Photinus pyralis) luciferase | P08659 | purified P. pyralis luciferase, luminescence, biochemical | Potency, µM (series often up to 115 µM), most hits filed as inhibitors | actives 2.5% (n = 76,000); also: nearly all actives have a fitted effect of over 65% in size
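Purified 10nM P. pyralis luciferase with 10uM D-luciferin and 10uM ATP in 50mM Tris acetate pH 7.5, 10mM Mg acetate, 0.01% Tween-20, 0.05% BSA. qHTS titration; luminescence read by CCD imager.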
NIH3T3 tox = kills NIH 3T3 cells; NIH 3T3 viability, CellTiter-Glo ATP luminescence, 48-72 h; Potency, µM (series often up to 96.7 µM), usual class: inhibitors; actives 4.3% (n = 94,000); AID 1345082; also: nearly all actives have a fitted effect of over 55% in size
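Cells were seeded at 400 per well, treated with pin-transferred compound, and kept 48 or 72 hr at 37 °C before CellTiter-Glo addition and luminescence imaging of cellular ATP.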
HEK293 tox = HEK 293 cell cytotoxicity; actives 6.6% (n = 94,000); HEK 293 viability, ATP luminescence (CellTiter-Glo), 48-72 h; AID 1345083; Potency, µM (doses to about 115 µM), most hits filed as inhibitors; also: nearly all actives have a fitted effect of over 60% in size
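HEK 293 cells at 250 cells/well were exposed to compounds by pintool transfer for 48 or 72 hr at 37 degree Celsius, 5% CO2. Viability was read as ATP-coupled luminescence with CellTiter-Glo after 10 min at room temperature.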
Of the large screens only hits and unclear results are named; the others gave an inactive call. Unless noted, calls follow the shape of the dose curve; as a rule, active = well fitted curve in the direction sought with a large enough effect; inconclusive = small, poorly fitted or top-dose-only effect, or another doubt; inactive = no such curve, though single readings can be large; an effect the other way counts as inactive or inconclusive.

CCCCn1c(=O)c(C(=O)NCCc2ccccc2)nc2cccnc21	NIH3T3 tox inconclusive, HEK293 tox 45µM (no result: hNpr1 antagonist, Luciferase inh)
Cc1cccc(OCC(=O)N2CCCC(c3noc(COc4ccccc4F)n3)C2)c1 (stereo unspecified)	hNpr1 antagonist inconclusive, Luciferase inh inconclusive, NIH3T3 tox inconclusive, HEK293 tox inconclusive
CCCc1nc(NCc2ccc(-c3noc(C)n3)cc2)c2cnn(C)c2n1	hNpr1 antagonist 11µM, NIH3T3 tox inconclusive, HEK293 tox 18µM
Cc1ccc(C2Cn3cnc(C(=O)N4CCC(C(=O)NCc5ccccc5F)CC4)c3CO2)cc1 (stereo unspecified)	Luciferase inh inconclusive
CC(C)c1ccc(NC(=O)CC2=C3CCCCC3N(C(C)C)C2=O)cc1 (stereo unspecified)	NIH3T3 tox inconclusive, HEK293 tox inconclusive (no result: hNpr1 antagonist, Luciferase inh)
Cc1cccc(OCC(=O)N2CCC(c3n[nH]c(=O)n3-c3ccccc3)CC2)c1	NIH3T3 tox 7.1µM
COc1ccc(C(=O)NCCn2cccc2-c2nc(-c3ccccc3)no2)cc1F	none
CN1CCN(C(=O)c2ccc3nnc(Cc4ccc(Cl)cc4)n3c2)CC1	none (no result: hNpr1 antagonist, Luciferase inh)
O=C(c1ccc(C2CCNC2)cc1)N(Cc1ccccc1)CC1CCC1 (stereo unspecified)	NIH3T3 tox inconclusive, HEK293 tox 25µM
N#Cc1cccc(CN2CC[C@H](c3nc4ccccc4[nH]3)C2)c1	NIH3T3 tox 56µM, HEK293 tox 50µM
COc1cccc(-c2ccc(CN3CCCC3C(=O)NCc3ccc(F)cc3)cc2)c1 (stereo unspecified)	NIH3T3 tox inconclusive, HEK293 tox inconclusive (no result: hNpr1 antagonist, Luciferase inh)
CCOC(=O)C1=C(C)N(Cc2ccc(C(=O)N3CCCCC3)cc2)C(=O)CC1c1cccc(C)c1 (stereo unspecified)	hNpr1 antagonist inconclusive, NIH3T3 tox inconclusive, HEK293 tox 40µM
COc1cccc(-c2cccc(C(=O)N3CCCC3C(=O)NCc3ccccc3)c2)c1 (stereo unspecified)	NIH3T3 tox inconclusive, HEK293 tox inconclusive (no result: hNpr1 antagonist, Luciferase inh)
COc1ccc(Nc2ccnc(N3CCCC(C(=O)NCc4cccc(Cl)c4)C3)n2)cc1 (stereo unspecified)	NIH3T3 tox inconclusive, HEK293 tox inconclusive (no result: hNpr1 antagonist, Luciferase inh)
O=C(NC1CC1)c1ccccc1OC1CN(Cc2ccc(C(F)(F)F)cc2)C1	NIH3T3 tox inconclusive, HEK293 tox 89µM
O=C(c1ccc2[nH]ccc2c1)N1CCN(C(=O)c2nnn3c2COC(c2ccccc2)C3)CC1 (stereo unspecified)	HEK293 tox 79µM
O=C(NCCCc1ccccc1)C1CCN(C(=O)c2ncn3c2COC(c2ccccc2)C3)CC1 (stereo unspecified)	GPT2 inh inconclusive, Luciferase inh 16µM
CCOC(=O)[C@H]1[C@@H](O)C(=O)N(Cc2ccccc2)C12CCN(C(=O)CC(C)(C)C)CC2	NIH3T3 tox 22.4µM, HEK293 tox inconclusive (no result: GPT2 inh, hNpr1 antagonist, Luciferase inh)
COc1cccc([S+](=O)([O-])N2CCC3(C2)OC(=O)Nc2ccccc23)c1 (stereo unspecified)	NIH3T3 tox inconclusive, HEK293 tox inconclusive
COc1cc(CN(C)C(=O)c2c(C)noc2-c2cccc(F)c2)cc(OC)c1OC	NIH3T3 tox inconclusive, HEK293 tox 45µM
O=C(NCCc1ccc(Cl)cc1)c1ccc2oc(-c3ccncc3)nc2c1	none (no result: hNpr1 antagonist, Luciferase inh)
CCN1c2cc(C(=O)Nc3ccc(N(C)C)cc3)ccc2C(=O)N2CCCCCC21 (stereo unspecified)	GPT2 inh inconclusive, Luciferase inh 18µM, NIH3T3 tox inconclusive, HEK293 tox 40µM
CC1(c2ccccc2)N(Cc2ccccc2)C(=O)OC12CCN(C(=O)COc1ccccc1)CC2 (stereo unspecified)	NIH3T3 tox 28µM, HEK293 tox inconclusive
CCC(=O)N1CCN(c2nc3c(s2)CC(C(=O)Nc2ccc(OC)c(F)c2)CC3)CC1 (stereo unspecified)	GPT2 inh inconclusive, NIH3T3 tox inconclusive, HEK293 tox inconclusive
CC1(C)[C@H](Cc2cc(CN3CCCCC3)on2)C[C@@H]1N	NIH3T3 tox inconclusive, HEK293 tox inconclusive
Cc1ccc(CNC(=O)Cn2c(-c3ccccc3)nc(C)c(CCO)c2=O)cc1	NIH3T3 tox inconclusive, HEK293 tox 79.4µM
COc1cc(OC)c(CNC(=O)c2c(C)noc2-c2cccs2)c(OC)c1	NIH3T3 tox inconclusive, HEK293 tox 79.4µM
Cc1cnc(-c2cccnc2)n1C1CCCN(C(=O)c2cnccn2)C1 (stereo unspecified)	none (no result: hNpr1 antagonist, Luciferase inh)
COc1ccccc1-c1cccc(C(=O)N2CCN(C(=O)Nc3ccc(Cl)cc3)CC2)c1	NIH3T3 tox inconclusive, HEK293 tox inconclusive (no result: hNpr1 antagonist, Luciferase inh)
COCC1CN(C2CCC2)CC12CCN(C(=O)Cc1cccc(F)c1)CC2 (stereo unspecified)	NIH3T3 tox inconclusive, HEK293 tox 50µM
CN(Cc1cccc(C(F)(F)F)c1)C(=O)Nc1ccccc1	Luciferase inh inconclusive, NIH3T3 tox inconclusive, HEK293 tox inconclusive
CN1CCC2(C1)CN(Cc1ccccc1)c1ccc(C(=O)NCC3CC3)cc12 (stereo unspecified)	NIH3T3 tox inconclusive, HEK293 tox 112µM
O=C(NC1CCCCC1)C1Cn2cccc2C(=O)N1Cc1ccccc1 (stereo unspecified)	none (no result: hNpr1 antagonist, Luciferase inh)
Cc1noc2c(NCCN3CCOCC3)cc(-c3ccc(Cl)cc3)nc12	NIH3T3 tox inconclusive, HEK293 tox inconclusive
O=C(Nc1ccc(F)cc1F)[C@H]1CN(Cc2ccccc2)C[C@H]1C(=O)O	none (no result: hNpr1 antagonist, Luciferase inh)
COC(=O)c1ccc2nc(C[C@@H]3C[C@@H](C(C)C)[C@H](CNC(=O)c4cccnc4)C=C3C)[nH]c2c1	NIH3T3 tox inconclusive, HEK293 tox inconclusive
COc1ccccc1-c1cccc(C(=O)N2CCN(C(=O)c3ccc(C)cc3)CC2)c1	NIH3T3 tox inconclusive, HEK293 tox 39.8µM (no result: hNpr1 antagonist, Luciferase inh)
COCCN1CCN(C[C@@H]2C=C(C)[C@H](Cc3nnc(-c4ccc(OC)cc4)o3)C[C@H]2C(C)C)CC1	NIH3T3 tox 40µM, HEK293 tox 40µM
O=C(NC1CCCN(c2cc(-c3ccc(F)cc3)[nH]n2)C1)c1cccc(Cl)c1 (stereo unspecified)	NIH3T3 tox 18µM, HEK293 tox 35µM
COc1cccc(-c2ccc(CN3CCCC(NC(=O)c4ccc(C(F)(F)F)cc4)C3)cc2)c1 (stereo unspecified)	none (no result: hNpr1 antagonist, Luciferase inh)
CCNC(=O)N1Cc2[nH]cnc2C[C@H]1c1nc(-c2ccc(F)c(Cl)c2)no1	NIH3T3 tox inconclusive, HEK293 tox inconclusive
COc1cccc(CC(=O)N2CCC3(CC2)CC(Cc2nc(-c4ccncc4)no2)CCO3)c1 (stereo unspecified)	hNpr1 antagonist inconclusive, NIH3T3 tox inconclusive, HEK293 tox 39.8µM
CC1(Cc2ccc3c(c2)OCO3)CCCN(CC(=O)NCc2ccco2)C1 (stereo unspecified)	hNpr1 antagonist inconclusive, HEK293 tox 45µM
CN(C(=O)CN1C(=O)C(c2ccccc2)=NC12CCCCC2)c1ccccc1	HEK293 tox inconclusive
O=C1CC(c2ccccc2)N(Cc2ccncc2)CCCN(C(=O)Cc2cccnc2)CCN1 (stereo unspecified)	none
Cc1noc(C)c1-c1cc2c(c(-c3ccc(CO)cc3)c1)C(=O)N(C)C2	NIH3T3 tox 79µM, HEK293 tox inconclusive
Cc1ccc(C)c(NC(=O)CN2C(=O)NC(c3ccc(Cl)cc3)C3=C2COC3=O)c1 (stereo unspecified)	NIH3T3 tox inconclusive, HEK293 tox inconclusive

Assay outcomes from PubChem.
